# Measurements as given in PubChem BioAssay (NCI).
# About 83,000 compounds went through this panel and 20% of them were active in at least one assay; those are over-represented in the sample as a whole.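 Growth was measured after 48 h exposure to one concentration of compound in 96-well plates. Values under 10 count as active.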 A number with no mark means an inactive call. Calls of active or inactive are those of the source.
# Columns and labels:
# Assay in all cases: NCI-60 one-dose screen, 48 h (100 = growth as untreated, 0 = no growth, -100 = all killed)
# Settings in all cases: 10 µM unless noted
# NCI-H23 lung = system: NCI-H23 lung
# NCI-H226 lung = system: NCI-H226 lung
# NCI-H322M lung = system: NCI-H322M lung
# HOP-62 NSCLC = system: HOP-62 NSCLC
# NCI-H460 lung = system: NCI-H460 lung
# HOP-92 NSCLC = system: HOP-92 NSCLC
# NCI-H522 lung = system: NCI-H522 lung
# A549/ATCC NSCLC = system: A549/ATCC NSCLC
# 786-0 renal = system: 786-0 renal
# COLO 205 colon = system: COLO 205 colon
# DU-145 prostate = system: DU-145 prostate
# K-562 leukemia = system: K-562 leukemia
# MALME-3M melanoma = system: MALME-3M melanoma
# MDA-MB-231 breast = system: MDA-MB-231 breast
# SF-268 CNS = system: SF-268 CNS
# SF-295 CNS = system: SF-295 CNS
# SF-539 CNS = system: SF-539 CNS
# UACC-257 melanoma = system: UACC-257 melanoma
# M14 melanoma = system: M14 melanoma
Structure (SMILES),growth (NCI-H23 lung),growth (NCI-H226 lung),growth (NCI-H322M lung),growth (HOP-62 NSCLC),growth (NCI-H460 lung),growth (HOP-92 NSCLC),growth (NCI-H522 lung),growth (A549/ATCC NSCLC),growth (786-0 renal),growth (COLO 205 colon),growth (DU-145 prostate),growth (K-562 leukemia),growth (MALME-3M melanoma),growth (MDA-MB-231 breast),growth (SF-268 CNS),growth (SF-295 CNS),growth (SF-539 CNS),growth (UACC-257 melanoma),growth (M14 melanoma)
CN1CCN(c2c(F)cc(NC3=C(Cl)C(=O)c4ncccc4C3=O)cc2F)CC1,82.8%,97.1%,108%,111%,107%,41%,-9.58% (active),109%,101%,64.7%,103%,2.2% (active),-6.37% (active),84.2%,93.3%,117%,98.1%,69.3%,76.5%
C[C@]12CCc3nc(Nc4cccc(O)c4)sc3C1=CC[C@@H]1[C@@H]2CC[C@]2(C)/C(=N\NC(N)=S)CC[C@@H]12,57.3%,91.8%,73.5%,32%,21.3%,52.1%,-12.2% (active),59.3%,-36% (active),42.7%,8.45% (active),3.19% (active),39%,26.2%,37.6%,-34% (active),-48% (active),74%,31.1%
CC(=O)Nc1ccc(C(=O)Nc2cc(-c3ccccc3)ccc2N)cc1,86.4%,124%,79.5%,67.7%,59.7%,69.2%,55.6%,74.2%,97.9%,35.5%,73.2%,39.2%,80.6%,92.5%,68.2%,58.7%,81%,72.6%,77.3%
COc1ccc(Cn2nc3c(c2-c2cc(OC)c(OC)c(OC)c2)-c2oncc2CC3)cc1,79.8%,106%,99%,96.7%,107%,78.2%,12.7%,95.2%,85.1%,99.1%,105%,39.9%,93.7%,65.8%,96.7%,77.2%,89.1%,104%,84.6%
CCN(CC)CCOC(COc1cc(C)cc(C)c1)COc1cc(C)cc(C)c1,37.9%,54.4%,48.7%,54.3%,9.62% (active),22.7%,35.4%,47.8%,44.9%,-15.8% (active),48.1%,2.57% (active),13.6%,23.8%,56.6%,48.9%,61.9%,65.1%,7.46% (active)
COc1ccc(C(=O)c2cc3c(N)c(C(=O)Nc4cccc(OC)c4)sc3nc2C)cc1,33.8%,68%,58.7%,41.5%,7.07% (active),85.3%,-16% (active),25.3%,50.7%,-3.22% (active),16.2%,8.3% (active),55.6%,15.5%,39%,24.2%,-16.3% (active),71.3%,13.1%
N/C(=N\N=C\c1cc2ccccc2[nH]1)N/N=C/c1cc2ccccc2[nH]1,96.3%,93.7%,100%,95.7%,95.7%,76.6%,98%,101%,98.7%,102%,112%,61.6%,87.9%,99.9%,103%,111%,104%,107%,99.4%
Clc1ccc(C2CC(c3cccc(Nc4ccncc4)c3)=NN2c2ccccc2)cc1 (configuration not stated),84.3%,93.1%,69.7%,0.979% (active),-70.5% (active),55.8%,-39.1% (active),27.3%,-94.3% (active),-63.6% (active),56.7%,0.432% (active),-72% (active),75.2%,82.1%,70%,71.5%,34.5%,-80.6% (active)
